Assay outcomes from PubChem.
This is a sample that favours compounds with a hit; in the whole collection about 1.4% have one here.
GLD-1 RNA inh: GLD-1/TGE RNA complex disruptors, primary screen, biochemical, fluorescence polarization. 320,000 tested, 0.44% active. purified GLD-1 + fluorescein TGE RNA. inhibition, % at 5.96 µM. AID 2280, 2010;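 active means percent inhibition above a per-plate cutoff, the plate mean of test compounds plus 3 SD, cut at about 30% in these data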
eLon inh: inhibitors of E. coli Lon protease, primary screen, biochemical, fluorescence polarization; inhibition, % at 7.94 µM; 360,000 tested, 0.42% active; P0A9M0; purified E. coli Lon protease; in the data active means inhibition above about 13%, passing the limit was not always enough
MEX-5 binding: MEX-5 zinc finger RNA-binding disruptors – biochemical, C. elegans, fluorescence polarization, MLPCN library, primary screen | MEX-5/FITC-TCR2 RNA binding; stronger effect = lower value | activity score (negative = inhibition of binding), % at 10 µM | 300,000 tested, 0.38% active;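 active means inhibition past about -25% in most replicates, and total fluorescence under double the plate's negative control median, limit read from the data; inconclusive means replicates evenly split on the limit, or fluorescence at least double controls; inactive means too little inhibition in most replicates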
Bcl-xL primary: inhibitors of human Bcl-xL, primary screen, biochemical, fluorescence polarization, HTS. Bcl-2-like protein 1 (Homo sapiens), Q07817. GST-Bcl-xL / FITC-Bim BH3 peptide fluorescence polarization. inhibition, % at 10.9 µM. 320,000 tested, 0.7% active. AID 2129, 2009;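 active means inhibition above the mean of all tested compounds plus 3 SD, cutoff set per campaign, cut at about 30% in these data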;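 further: inhibitors lower millipolarization by displacing the labeled peptide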
Target sequence (Q07817 whole entry, looked up): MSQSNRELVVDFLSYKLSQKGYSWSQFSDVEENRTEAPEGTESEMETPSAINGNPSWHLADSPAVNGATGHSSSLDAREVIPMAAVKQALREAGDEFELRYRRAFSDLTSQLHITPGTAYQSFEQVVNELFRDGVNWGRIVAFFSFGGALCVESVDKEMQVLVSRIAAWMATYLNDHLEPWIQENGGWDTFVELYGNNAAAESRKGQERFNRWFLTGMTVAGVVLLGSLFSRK
MCL1 BIM primary: inhibitors of MCL1 binding to BIM-BH3, primary screen, biochemical, fluorescence polarization; inhibition, % at 10.9 µM; AID 2057, 2009; 320,000 tested, 0.68% active; GST-MCL1 / FITC-Bim-BH3 fluorescence polarization;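 active means inhibition above the mean inhibition of all tested compounds plus 3 SD, set per campaign, cut at about 40% in these data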;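 further: higher means more loss of mP so more displacement of Bim peptide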
Target sequence (Q07820 whole entry, looked up): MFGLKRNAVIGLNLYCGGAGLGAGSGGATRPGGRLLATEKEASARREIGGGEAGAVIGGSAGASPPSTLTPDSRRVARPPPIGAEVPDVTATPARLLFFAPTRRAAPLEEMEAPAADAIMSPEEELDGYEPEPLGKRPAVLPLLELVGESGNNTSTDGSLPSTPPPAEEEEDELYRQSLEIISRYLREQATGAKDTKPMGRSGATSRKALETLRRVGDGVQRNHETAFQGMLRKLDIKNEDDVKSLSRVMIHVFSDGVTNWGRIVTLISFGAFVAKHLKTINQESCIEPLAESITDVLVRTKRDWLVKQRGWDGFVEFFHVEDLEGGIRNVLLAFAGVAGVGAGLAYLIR
BCLXL inh confirm: Bcl-xL inhibitors blocking Bim BH3 binding, confirmation, counter-screen for MCL1 inhibitor project, biochemical, fluorescence polarization; shares compounds with MCL1 BIM primary; GST-Bcl-xL / FITC-Bim BH3 peptide FP binding; inhibition, % at 10.9 µM; 1,700 tested, 54% active; AID 2166, 2009;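 active means inhibition above a cutoff equal to the mean inhibition of all tested compounds plus 3 SD, cut at about 30% in these data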
MCL1 BIM confirm: inhibitors of MCL1 binding to BIM-BH3, confirmation, biochemical, fluorescence polarization, triplicate | shares compounds with MCL1 BIM primary | GST-MCL1 / FITC-Bim-BH3 fluorescence polarization | inhibition, % at 10.9 µM | 1,700 tested, 61% active | AID 2168, 2009;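 active means inhibition above the average of all tested compounds plus 3 SD, cut at about 40% in these data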
A number is an active result; i = inactive; ? = inconclusive; nt = no result shown; + = active, no number.

SMILES	GLD-1 RNA inh	eLon inh	MEX-5 binding	Bcl-xL primary	MCL1 BIM primary	BCLXL inh confirm	MCL1 BIM confirm
Cc1cc2cc(CNC(=O)CCC(=O)O)ccc2n1C	i	i	i	i	i	nt	nt
COc1ccc2[nH]c3c(c2c1)CCNC3c1ccc([N+](=O)[O-])o1 (configuration not stated)	37.2	i	-50.3	87.2	96.1	79.4	101.3
O=C(/C=C/c1ccco1)NC(=S)Nc1cccc(C(=O)O)c1	i	i	-34	37	61	31	52
CC(C)CN(C(=O)COC(=O)c1cc2c(s1)CCC2)C1CCS(=O)(=O)C1 (configuration not stated)	i	i	i	i	42.0	i	i
CN(C)c1ccc(/C=C/c2cc[n+]([O-])cc2)cc1	52	nt	?	101	109	89	100
COc1ccccc1OCC(=O)NCC1CCCN(C(=O)c2cccc(C)c2)C1 (configuration not stated)	nt	i	nt	nt	nt	nt	nt
N#CC1(C#N)C(c2ccccc2)OC23CCCCCC2C1(C#N)C(=N)O3 (configuration not stated)	i	i	i	36	48	78	101
CCOC(=O)C1Nc2ccc(C(=O)O)cc2C2C=CCC12 (configuration not stated)	i	i	i	36.8	89.1	32.3	48.4
O=[N+]([O-])c1nn(-c2ccc3c(c2)OCCO3)n(O)c1=NCc1ccccc1Cl	i	i	i	42.0	54.2	i	i
COc1ccc([N+](=O)[O-])cc1NS(=O)(=O)c1cc(C(=O)O)ccc1OC	i	i	i	i	i	nt	nt
CCn1nc(C)c(/C=C2\CCCC3=C2OC(N)=C(C#N)C3c2c(C)nn(CC)c2C)c1C (configuration not stated)	52.9	nt	?	76.4	72.2	70.4	84.7
Cn1cccc1CC(=O)N/N=C/c1ccc(Cl)c([N+](=O)[O-])c1	i	i	i	i	i	nt	nt
COc1ccc(C(=O)n2nnc3ccccc32)cc1OC	i	i	nt	i	i	nt	nt
O=C(O)C1Nc2c(C(=O)N3CCOCC3)cccc2C2C=CCC12 (configuration not stated)	i	i	-57	50	68	42	72
COc1cccc(C(=O)OCC(=O)Nc2sc3c(c2C(N)=O)CCC3)c1O	i	i	nt	i	50.3	i	44.8
CCC1C2CN(C(C)=O)CC=C2C(C#N)=C(N)C1(C#N)C#N (configuration not stated)	i	i	i	i	i	nt	nt
CCOC(=O)C(C(=O)OCC)c1cc(Br)c2noc3c2c1C(=O)c1ccccc1-3	171	i	-32	176	196	145	148
CCOc1ccc(C(=O)NCC2CCN(CC3CCCCC3)CC2)cc1	nt	i	i	nt	nt	nt	nt
Fc1ccc(-n2nnc(-c3ccccc3Br)n2)cc1	i	i	i	i	+	i	i
CC(C)OC(=O)/C(=C/c1ccc(Br)cc1)NC(=O)c1ccco1	i	i	i	i	i	nt	nt
CC1(C)Cc2c(sc3nc[nH]c(=O)c23)CO1	i	i	i	i	i	nt	nt
Oc1ccc(/C=N/Nc2ccnc3cc(Cl)ccc23)c(O)c1O	i	i	i	i	54	33	i
COc1ccccc1/C=c1\sc2nc(-c3ccccc3OC)nn2c1=O	i	i	nt	i	i	nt	nt
C=CCn1c(SCC2CCCCO2)nc2sc(CC)cc2c1=O (configuration not stated)	i	i	i	i	i	nt	nt
COc1cc2c3nnc(-c4ccc(F)cc4)c-3cn(Cc3ccc(C)cc3)c2cc1OC	i	i	?	i	i	nt	nt
SMILES	GLD-1 RNA inh	eLon inh	MEX-5 binding	Bcl-xL primary	MCL1 BIM primary	BCLXL inh confirm	MCL1 BIM confirm
CC1CCN(CCCNC(=O)c2cc3c(=O)n(C)c4ccccc4c3n2C)CC1	i	i	i	i	i	nt	nt
Cc1nc2ccc(NC(=O)Cc3c(F)cccc3Cl)cc2s1	i	i	i	i	i	nt	nt
CCOC(=O)c1ccc2c(c1)C1C=CCC1C(C(=O)O)N2 (configuration not stated)	i	nt	nt	64.3	113.1	54.5	97.1
CCNc1nc(-c2cc(C)n(Cc3ccco3)c2C)cs1	i	i	i	41	46	i	i
CCc1ccc(S(=O)(=O)Nc2ccc(O)c3ccccc23)cc1	i	i	i	i	i	nt	nt
Cc1ccc(S(=O)(=O)C(C#N)c2nc3ccccc3nc2N2CCCC2)cc1 (configuration not stated)	57	i	i	83	75	64	63
CN(C)CCn1nnnc1SCC1=C(C(=O)O)N2C(=O)[C@@H](NC(=O)Cc3csc(N)n3)[C@H]2SC1	i	i	nt	37	51	i	i
Cc1cc(C)n2c(=O)c3ccc(Cl)cc3nc2c1C#N	i	i	i	i	51	i	i
CC1(OC(=O)C2CCCC2)C(=O)C=C2C=C(c3ccsc3)N(CCc3ccccn3)C=C2C1=O (configuration not stated)	37	19	i	48	56	i	i
COc1cccc(CNc2ccc(S(=O)(=O)N3CCCC3)cn2)c1	i	i	nt	nt	nt	nt	nt
O=C(CN1CCSC1=O)N1CCN(S(=O)(=O)c2ccccc2)CC1	i	i	nt	i	55	i	i
CCCCCCCCOc1ccc(C2OC34CCCCC3C(C#N)(C#N)C2(C#N)C(=N)O4)cc1 (configuration not stated)	107	27	-87	157	180	107	124
COC(=O)[C@@H]1CCCN1Cc1nc(Cc2ccccc2F)no1	i	i	i	i	i	nt	nt
COc1ccc(NS(=O)(=O)c2ccc3c(c2)[C@H]2C=CC[C@H]2[C@@H](c2ccc(C(=O)O)cc2)N3)cc1	i	i	-61	i	54	i	i
COc1ccccc1NC(=O)CC(NC1CCCCC1)C(=O)O (configuration not stated)	i	i	i	i	62	i	i
O=C(CCN1C(=O)/C(=C/c2ccco2)SC1=S)Nc1ccc(C(=O)O)c(O)c1	i	i	i	i	65	32	54
Cc1ccc(S(=O)(=O)NC(CC(C)C)C(=O)NCc2ccco2)cc1 (configuration not stated)	i	i	i	i	i	nt	nt
C=CCn1c(C)cc(C(=O)CSc2n[nH]c(N)n2)c1C	i	i	i	i	47	i	i
COC(=O)C1CSc2[nH]c(=O)sc2C1c1ccccc1 (configuration not stated)	84	i	-57	107	119	88	109
O=C(O)c1cc(N=Nc2c(O)ccc3ccccc23)cc(C(=O)O)c1	nt	i	nt	nt	nt	nt	nt
